# This is a sample that favours compounds with a hit; in the whole collection about 0.93% have one here.
# CtBP-E1A blk – blocks the CtBP interaction with E1A. AlphaScreen GST-E1A/His-CtBP binding, 1536-well; hits give low values. activity change, % (test concentration not listed). 340,000 tested, 0.49% active
#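 Protein mix (5X: 125 nM each GST-E1A, His-CtBP) was incubated with pinned compound 2 h at 37 deg C in dark, in 50 mM Tris pH 8.0 buffer with 300 mM NaCl. Glutathione donor and nickel acceptor beads followed; AlphaScreen signal read after 1 h.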
# PKM2 activator – PKM2 (human) enzyme activation | 260,000 tested, 0.34% active | AID 1631 | purified PKM2, Kinase-Glo ATP luminescence, activation; response scale: 0% is enzyme alone, no compound | Potency, µM (highest dose often 57.5 µM), for the others: at the top dose activation, usual class: activators | P14618; active = well fitted activation curve with a large enough effect; inconclusive = small, poorly fitted or top-dose-only effect; inactive = no such curve, though single readings can be large or run the other way; note: potency is the fitted concentration of half-maximal effect; nearly all actives have a fitted effect of over 55% in size
#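 Kinase-Glo luminescence reports ATP generated from ADP (0.1 mM) and PEP (0.5 mM) by purified hPK-M2 after 1 h at room temperature, pH 7.2 imidazole buffer; intermediate enzyme activity allows detecting inhibitors and activators.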
# MBNL1 CUG block – blocks human MBNL1 binding to CUG repeat RNA | Q9NR56 | TR-FRET MBNL1-His/biotin-(CUG)12 binding, 665/545 ratio | Potency, µM (top dose mostly 57.5 µM), without a hit: at the highest dose activity change, negative = inhibition, most hits filed as inhibitors | 280,000 tested, 0.036% active | AID 2675; active = well fitted inhibition curve with a large enough effect in the signal ratio, with a control signal flat, not every such curve was filed as active; inconclusive = small, poorly fitted or top-dose-only effect, or effect the other way, or a change in a side signal; inactive = no such curve, though single readings can be large or run the other way; the % refers to the signal ratio; note: potency is the fitted concentration of half-maximal effect
#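 TR-FRET between His-tagged MBNL1 and biotin-(CUG)12 RNA, detected with Tb anti-His antibody (0.055 ng/ul) and streptavidin-XL665 (5 nM), 60 min at room temperature. Compounds titrated 92 nM to 58 uM; 665/545 nm ratio normalized to buffer and complex controls.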
# Six1-Eya2 inh – Six1/Eya2 interaction inhibition; AlphaScreen GST-Six1/His-Eya2 binding, biochemical; hits give low values; activity change, % (no concentration beside the values); 360,000 tested, 0.56% active; AID 651725
# Target sequence (O00167 whole entry, looked up): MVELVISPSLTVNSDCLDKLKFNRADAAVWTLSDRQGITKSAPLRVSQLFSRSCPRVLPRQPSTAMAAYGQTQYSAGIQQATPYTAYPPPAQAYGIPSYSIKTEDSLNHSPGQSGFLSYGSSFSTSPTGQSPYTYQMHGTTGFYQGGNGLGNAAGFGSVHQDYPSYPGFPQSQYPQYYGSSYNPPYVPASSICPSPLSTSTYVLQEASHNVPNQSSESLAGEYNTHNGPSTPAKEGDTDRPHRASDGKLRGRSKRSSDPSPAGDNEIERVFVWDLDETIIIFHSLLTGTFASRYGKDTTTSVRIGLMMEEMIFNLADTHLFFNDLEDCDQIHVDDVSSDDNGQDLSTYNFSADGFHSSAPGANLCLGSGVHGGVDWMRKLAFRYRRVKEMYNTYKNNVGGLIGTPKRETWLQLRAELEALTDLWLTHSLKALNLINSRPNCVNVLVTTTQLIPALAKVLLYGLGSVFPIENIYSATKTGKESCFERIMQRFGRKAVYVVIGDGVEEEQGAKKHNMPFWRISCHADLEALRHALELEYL
# Target sequence (Q15475 whole entry, looked up): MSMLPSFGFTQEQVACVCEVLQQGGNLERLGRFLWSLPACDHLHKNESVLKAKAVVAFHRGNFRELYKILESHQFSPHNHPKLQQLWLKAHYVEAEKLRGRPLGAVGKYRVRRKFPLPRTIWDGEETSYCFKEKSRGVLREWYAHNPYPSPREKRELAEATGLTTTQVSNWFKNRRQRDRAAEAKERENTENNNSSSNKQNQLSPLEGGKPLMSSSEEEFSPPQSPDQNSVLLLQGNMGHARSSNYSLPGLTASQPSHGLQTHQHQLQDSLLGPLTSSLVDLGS
#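 AlphaScreen luminescence read after one hour at 37 °C in darkness. Pin-transferred compounds met GST-Six1 and His-Eya2 protein (5X stock 250 nM/500 nM) plus glutathione donor and Ni-chelate acceptor beads (5X, 50 ug/mL).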
# Active calls of the source: *; u = inconclusive; x = no result given; [ ] = another dose, or the depositor's remark. Cut-off read from the data, not from the text of the source, unless noted: active = activity change below about -65%; inconclusive = mostly about -30% to -63%; inactive = weaker than that. % is set by controls: 0 for no effect and ±100 for the full control effect.
SMILES,CtBP-E1A blk,PKM2 activator,MBNL1 CUG block,Six1-Eya2 inh
CCCCc1nc2c(c3c1C[C@H](C)OC3)CN(S(=O)(=O)c1ccc(Cl)c3nonc13)CC2,x,-4.5%[11.5 µM],x,x
Cn1c(NCc2ccccc2F)nc2cc(-c3cccc(C(F)(F)F)c3)sc2c1=O,1.7,x,x,0.3
Cc1nc(COC(=O)c2ccc(S(=O)(=O)N3CCCC3)cc2)cs1,-8.5,28.2µM*,-13.1%,4.1
COc1ccc(-c2coc3c(C(=O)NCc4ccc(OC)c(OC)c4)cccc23)c(C)c1,-19.4,x,x,-15.5
Nc1nc2nn(-c3ccccc3)nc2c(=O)[nH]1,x,-21.5%,9.6%,u
CCCCS(=O)(=O)N1CCc2nc(-c3ccccc3)c3c(c2C1)CO[C@@H](C)C3,x,-2.2%[11.5 µM],x,x
Cc1ccc(S(=O)(=O)N2CCOCC2)cc1NC(=O)CNCc1ccccn1,-93.6*,1.1%,-6.0%,-68.6*
O=S(=O)(c1ccc2ccccc2c1)N1CCN=C1SCc1cccnc1,x,17.8µM*,2.8%,-0.2
COc1ccc([N+](=O)[O-])cc1/C=N/NC(=O)CNC(=O)C(c1ccccc1)c1ccccc1,-11.2,0.9%,18.5%,-16.4
COc1ccc(C(=O)NNS(=O)(=O)c2ccc(OC)cc2)cc1,9.1,4.9%[11.5 µM],-1.6%,7.3
O=c1[nH]n(-c2ccccc2)c(=O)c2ccccc12,0.8,-1.6%,3.5%,8.2
Nc1ccc(S(=O)(=O)Nc2nccc(/C=C/c3ccc([N+](=O)[O-])cc3)n2)cc1,-28.8,-6.4%,22.9%,-16.2
CCOc1cc(CNc2ccc(N3CCOCC3)cc2)cc(Br)c1OCC,-66.8*,7.1%,3.2%,-26.9
O=C(NC(=S)Nc1ccc(N2CCCCC2)cc1)c1cccs1,u,3.0%,-2.6%,-67.1*
NC(c1ccccc1)c1csc(Nc2ccc(C(=O)NCCO)cc2)n1 (configuration not stated),-20.6,x,x,-7.0
COc1ccc(-c2cc(C(=O)NCc3ccc(F)cc3)[nH]n2)c(C)c1,-3.2,x,x,-8.0
CCOC(=O)C1=CCC(c2ccccc2C)N(S(=O)(=O)c2ccc(C)cc2)C1 (configuration not stated),1.1,x,x,-6.6
CCNc1nc(NCC)nc(N/N=C/c2ccc([N+](=O)[O-])o2)n1,-85.4*,-6.2%,u,-83.5*
CCCNC(=O)C1(C)CCN(C(=O)c2sccc2C)C1 (configuration not stated),-2.8,x,x,4.2
COc1cccc(/C=N/Nc2cc(N3CCOCC3)ncn2)c1O,-94.0*,-0.1%,-3.1%,-90.6*
Cc1ccc(S(=O)(=O)N2CCN(C(=O)Cc3ccc4c(c3)OCCO4)CC2)cc1C,-10.6,3.16µM*,x,-22.5
CS(=O)(=O)Nc1ccc(C2=NN(C(=O)c3ccco3)C(c3ccccc3)C2)cc1 (configuration not stated),-3.8,14.1µM*,x,-16.6
NC(c1csc(Nc2ccc(C(=O)NCCCO)cn2)n1)c1ccccc1Cl (configuration not stated),-76.9*,x,x,u
CCCSc1ccccc1C(=O)N1CCN(C(=O)c2ccco2)CC1,-17.3,-11.4%,-3.3%,-2.6
O=C(CN1CC(=O)Oc2ccccc21)OCC(=O)c1ccccc1,-92.1*,9.2%,-2.5%,-90.8*
SMILES,CtBP-E1A blk,PKM2 activator,MBNL1 CUG block,Six1-Eya2 inh
O=C(CSc1nccc(=O)[nH]1)N1N=C2/C(=C/c3ccco3)CCCC2C1c1ccco1 (configuration not stated),0.6,u,4.5%,-12.9
COC(=O)N1C2CC3(C)C=C(C)OC1(C)C3c1ccccc12 (configuration not stated),x,-4.8%[11.5 µM],x,x
CCn1cc(C(=O)O)c(=O)c2cc(F)c(N/N=C/c3ccccc3)cc21,-73.9*,-0.9%,x,u
O=C(O)CCCN1C(=O)/C(=C/c2ccc(-c3nc4ccccc4s3)o2)SC1=S,-21.6,-1.7%,5.7%,u
CCN(CC)c1ccc(C(=C2C=CC(=[N+](CC)CC)C=C2)c2ccc(N(CC)CC)cc2)cc1,-89.6*,x,x,-77.6*
Cc1cc(Br)cn2c(Cc3cccc(F)c3)c(-c3ccccc3)nc12,2.5,x,x,-0.6
N#C/C(=C/c1ccc(N2CCOCC2)o1)c1ccc(Br)cc1,-2.4,14.1µM*,7.8%,-2.2
COc1ccc(S(=O)(=O)N2CCOC23CCN(S(=O)(=O)c2cc(F)ccc2F)CC3)cc1,2.4,x,x,-69.4*
COc1cccc(-c2csc3nc[nH]c(=O)c23)c1,7.6,28.2µM*,-6.6%,11.4
Cc1ccc(S(=O)(=O)N2CCCC2)cc1S(=O)(=O)N1CCCC1,5.5,-6.5%,3.6%,2.0
CCc1ccc(CCC(=O)Nc2ncc(Cc3ccccc3Cl)s2)o1,12.2,14.1µM*,u,10.4
CC(=O)Nc1ccc(C(=O)Nc2nc(-c3cccnc3)cs2)cc1,-12.5,-0.4%,-8.7%,-5.9
Cc1nnc2ccc(-c3cccc(NC(=O)c4ccc(Br)o4)c3)nn12,-65.3*,-0.2%,u,u
COc1ccc(S(=O)(=O)N2CCN(Cc3ccc4c(c3)OCO4)CC2)cc1,-1.3,x,-3.8%,-3.1
O=C(/C=C/c1ccco1)Oc1cccc2cccnc12,-0.2,-1.9%,x,-79.3*
Clc1ccc(Cn2ncc3c(N4CCCC4)ncnc32)cc1,-4.3,-8.9%,-3.2%,-0.1
CC#CCN1c2ccccc2[C@]23C[C@@H](C(=O)OC)N(C(=O)CC(C)C)C2=NC(C(=O)OC)=C(C(=O)OC)[C@H]13,x,2.6%[11.5 µM],x,x
O=c1[nH][nH]cc1C=Nc1ccccc1O,-83.4*,-4.6%,22.2%,-77.4*
COc1ccc(C(=O)/C=C/C(=O)N(CC(=O)NC2CCCCC2)Cc2ccc(F)cc2)c(O)c1,-1.0,7.94µM*,8.2%,-0.9
Cc1cc(C2=CC(C)(c3cc(C)oc3C)Nc3nc(C(F)(F)F)nn32)c(C)o1 (configuration not stated),x,22.4µM*,-3.3%,x
CCCCc1cc2c(cn1)=C(OC(=O)CCC(=O)OC)C(C)(OC(=O)CC)C(=O)C=2 (configuration not stated),x,-2.1%[11.5 µM],x,x
COc1ccc(-c2cc(C(F)(F)F)n3nc(C(=O)O)cc3n2)cc1OC,u,3.9%,u,-69.6*
Nc1ccc(C(=O)O)c(O)c1,0.4,-0.7%,u,0.0
O=C(Nc1ccc(OC(F)(F)F)cc1)c1ccccc1-n1cnnn1,1.0,x,x,-0.1
CCOc1cc(/C=C2/C(=O)ON=C2C)ccc1OCc1ccccc1,4.0,-7.1%,9.7%,9.5
SMILES,CtBP-E1A blk,PKM2 activator,MBNL1 CUG block,Six1-Eya2 inh
CS(=O)(=O)N(CC(=O)NC1CCCCC1)Cc1ccc(F)cc1,x,-1.6%,-1.3%,8.3
CC(=NNC(=S)N1CC2CCC(CC2)C1)c1cccc(C)n1,-15.8,x,x,-88.4*
CCOC(=O)C1=C[C@@H](C2CCCC2)N(S(=O)(=O)c2ccc([N+](=O)[O-])cc2)[C@H]1c1ccccc1,u,x,x,-29.9
CC1Cc2ccccc2N1c1ncnc2c1nnn2Cc1ccccc1Cl (configuration not stated),8.3,-1.9%,u,-0.2
O=C1C=CN(C2OC(CO)C(O)C2O)C(=O)C1 (configuration not stated),3.9,x,x,-0.1
COCCCNC(=S)NNC(=O)c1csc(C)n1,x,-1.3%,-2.8%,-78.4*
OCCN(Cc1cccnc1)Cc1ccccn1,3.3,x,x,-88.7*

# High-throughput results (PubChem)
